Assay outcomes deposited in PubChem by several laboratories.
GDH-TPI counter-1: inhibits GDH-TPI coupling enzymes, artifact for Mtb FBA screen | GDH-TPI coupled enzyme counterscreen, NADH absorbance | inhibition, % at 4.8 µM | 1.2% of 360,000 active; in the data active = inhibition above about 30%;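 also: 0% = DMSO wells and 100% = wells lacking the enzyme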
PfHsp40 yeast: restores yeast growth despite PfHsp40 toxicity; S. cerevisiae expressing PfHsp40, growth rescue, ATP luminescence; growth rescue, % at 12.5 µM; 0.68% of 340,000 active; AID 504582; in the data active = growth rescue above about 28%, passing the limit was not always enough;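 also: yeast W303a lacking pdr1 and pdr3 grown in galactose medium; growth measured after three days at 30 °C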
PrP 5UTR inh: suppresses PrP 5' UTR mRNA reporter expression; cell-based PrP 5' UTR mRNA reporter, plate reader; inhibition, % (no concentration beside the values); 0.35% of 340,000 active; AID 488862; in the data active = inhibition above about 52%; also: 0 = median of the neutral control wells
PrPC TRFRET: inhibitors of human cell surface prion protein PrPC. P04156. TR-FRET read-out. inhibition, % at 13.8 µM. 0.43% of 370,000 active. AID 720596; in the data active = inhibition above about 24%; also: 0% = median of the test wells and 100% = reference compound wells
BJeLR lethal: kills HRASV12-expressing BJeLR cells | BJeLR (HRASV12) viability, CellTiter-Glo ATP luminescence, 48 h | inhibition, % (test concentration not listed) | 0.17% of 300,000 active; in the data active = inhibition above about 50%
FBA Mtb inh: inhibitors of M. tuberculosis fructose-bisphosphate aldolase; 2.3% of 360,000 active; purified M. tuberculosis FBA, fluorescence read-out; inhibition, % at 1 µM; P9WQA3;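 also: 0% = vehicle and 100% = reference inhibitor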
Target sequence (P9WQA3 whole entry, looked up): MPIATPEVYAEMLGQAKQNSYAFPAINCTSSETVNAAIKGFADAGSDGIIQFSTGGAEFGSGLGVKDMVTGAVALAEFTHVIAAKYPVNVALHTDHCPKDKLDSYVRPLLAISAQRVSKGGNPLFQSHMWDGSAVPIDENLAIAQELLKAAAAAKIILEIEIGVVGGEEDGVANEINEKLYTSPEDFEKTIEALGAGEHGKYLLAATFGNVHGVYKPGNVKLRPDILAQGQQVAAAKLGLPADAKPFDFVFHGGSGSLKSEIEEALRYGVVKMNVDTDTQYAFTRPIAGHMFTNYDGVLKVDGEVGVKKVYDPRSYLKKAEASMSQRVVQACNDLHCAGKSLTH
Mtb FBA inh conf: Mtb FBA inhibition, confirmed | 78% of 5,600 active | purified M. tuberculosis FBA, fluorescence read-out | shares compounds with FBA Mtb inh | inhibition, % at 1 µM;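 also: 0% = vehicle wells and 100% = reference inhibitor wells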
GDH-TPI counter-2: GDH-TPI inhibition counter-screen for FBA inhibitors | shares compounds with FBA Mtb inh | GDH-TPI coupled enzyme counterscreen, fluorescence | inhibition, % at 1 µM | 81% of 5,600 active; in the data active = inhibition above about 10%
GDH-TPI DR: GDH-TPI dose response counter-screen for Mtb FBA | shares compounds with FBA Mtb inh | AID 652145 | GDH-TPI coupled enzyme assay, fluorescence, artifact counterscreen | 79% of 170 active | IC50, µM; call rule not given here
* hit, by the source's call; ? = inconclusive; nt = no result given; + = active, no number. Hits are enriched below; roughly 4.5% of the tested compounds scored in any of these assays. Rule as the data show it, unless noted: active = inhibition above about 27%; inactive = the rest.

SMILES | GDH-TPI counter-1 | PfHsp40 yeast | PrP 5UTR inh | PrPC TRFRET | BJeLR lethal | FBA Mtb inh | Mtb FBA inh conf | GDH-TPI counter-2 | others
O=C(NCCN1CCOCC1)c1cc(-c2ccc(Cl)s2)nc2ccccc12 | 21.1 | -1.3 | -18.0 | -11.1 | -15.1 | 92.6* | 148.4* | 116.0*
CC(C)n1c(O)c(/C=C2\C=NN=C2c2ccccc2)sc1=S | 16.0 | 0.5 | -22.8 | -1.7 | -13.4 | 55.8* | 199.2* | 135.2*
O=C(COc1ccc2ccc(=O)oc2c1)N1CCC(C(=O)O)(c2ccccc2)CC1 | 1.0 | -0.5 | -4.4 | -3.0 | -2.1 | 27.1* | + | +
Cc1noc(C)c1COC(=O)CCCNC(=O)c1ccc(Cl)cc1 | -1.6 | 1.3 | -18.7 | -3.4 | 1.7 | -0.7 | nt | nt
CC(C)c1cc(Cn2c3ccccc3c(=O)n2C(C)CBr)on1 (stereo not given) | nt | nt | nt | 0.4 | nt | 95.7* | 69.8* | 45.8*
CC(=O)c1ccc(-c2ccc(C(=O)NCC(c3ccco3)N(C)C)o2)cc1 (stereo not given) | 47.2* | 0.6 | -32.5 | -14.9 | nt | 68.0* | -1.9 | -1.6
Nc1nc2n(n1)C(c1cccs1)CC(c1ccc(Br)cc1)N2 (stereo not given) | 8.2 | 0.9 | -29.2 | -2.7 | -1.5 | 48.1* | 15.9 | 9.0 | GDH-TPI DR=7.84*
CC(C)(C)[C@H]1C=C(C(=O)NC2CC2)O[C@@H](OCc2ccc(CO)cc2)C1 | 3.4 | -1.7 | 10.5 | 6.2 | -4.0 | 4.4 | nt | nt
C[C@@H](c1ccccc1)N1C[C@H](COCc2ccccc2)Oc2cc(N3CC[C@H](N(C)C)C3)ccc2S1(=O)=O | nt | nt | nt | -17.1 | nt | nt | nt | nt
Cc1c(C)c2ccc(OCC(=O)N3CCC(C(=O)O)(c4ccccc4)CC3)c(C)c2oc1=O | 9.0 | 1.3 | -18.5 | 6.0 | -9.5 | 99.2* | 102.5* | 90.6*
COc1ccc(NC(=O)N2CCC(c3nc4ccc(Cl)cc4[nH]3)CC2)cc1OC | nt | nt | nt | -10.5 | nt | nt | nt | nt
Nc1ccc(C=Cc2ccc(N)cc2)cc1 | nt | nt | nt | 11.5 | nt | 88.0* | 152.7* | 115.8*
N#C/C(=C\c1ccc(Cl)cc1)c1nc2ccccc2o1 | 9.9 | -0.4 | -20.0 | 9.1 | 3.9 | 2.3 | nt | nt
CCOC(=O)C1C(=O)C=C(c2ccc(C)cc2)CC1c1cccc([N+](=O)[O-])c1 (stereo not given) | 5.4 | 0.7 | -58.5 | -0.2 | -0.8 | -4.7 | nt | nt
CCCCC(CC)Cn1c(N)c(C#N)c2nc3ccccc3nc21 (stereo not given) | 9.9 | 0.4 | -25.9 | 2.9 | -8.4 | 50.1* | 7.5 | -5.4
CCCC1=C(C(=O)OCC)C(c2ccco2)C(C#N)=C(N)O1 (stereo not given) | 6.3 | 1.2 | -9.8 | -3.3 | -4.6 | 57.5* | 98.5* | 67.8*
CC(C)C(=O)Nc1nc2cc3c(cc2s1)OCO3 | 8.6 | -0.7 | -47.7 | 2.2 | 0.7 | -3.4 | nt | nt
COc1ccc(C2/C=C\CN(C(=O)Nc3ccccc3)CC(=O)N2Cc2ccc(F)cc2)cc1 (stereo not given) | 0.0 | -1.1 | -17.7 | -2.4 | 3.0 | -0.2 | nt | nt
Cc1ccc(-c2cc(C(=O)NCCN3CCOCC3)c3ccccc3n2)o1 | 22.7 | 0.5 | -8.4 | -4.3 | -12.6 | 42.8* | 119.7* | 89.5*
O=C(O)c1cc(O)ccc1O | 3.6 | -0.6 | -13.2 | 7.3 | nt | 87.0* | 3.7 | -4.7
COC1=C[C@H](C(=O)NCc2ccccc2)[C@H](C)[C@@H](c2ccccc2)CC1=O | nt | nt | nt | 7.9 | nt | nt | nt | nt
N=c1c(C(=O)NCCc2ccccc2)cc2c(=O)n3ccccc3nc2n1Cc1ccco1 | 3.0 | 0.4 | -14.9 | -14.0 | -2.0 | 30.4* | + | 162.7*
COC(=O)[C@H](Cc1ccccc1)NC(=O)NC(C)CCc1ccccc1 (stereo not given in full) | 2.9 | -0.1 | nt | -3.3 | -3.1 | 76.8* | + | +
CCOC(=O)c1[nH]c2ccc(OC)cc2c1NC(=O)c1cccc(OC)c1 | 15.7 | 0.7 | 1.8 | 4.7 | -2.9 | 1.9 | nt | nt
Cc1cc(=O)oc2ccc(OCC(=O)NCc3ccco3)cc12 | 5.3 | ? | -25.6 | 6.9 | 4.9 | 6.8 | nt | nt
SMILES | GDH-TPI counter-1 | PfHsp40 yeast | PrP 5UTR inh | PrPC TRFRET | BJeLR lethal | FBA Mtb inh | Mtb FBA inh conf | GDH-TPI counter-2 | others
NS(=O)(=O)c1ccc(CCNC(=O)CSc2cccs2)cc1 | 1.3 | 0.6 | -26.4 | -4.0 | 8.4 | 96.6* | 87.4* | 56.5*
Cc1ccccc1CC(=O)Nc1ccc2c(C)cc(=O)oc2c1 | 2.6 | -0.4 | -18.9 | 3.0 | 21.1 | 93.7* | 7.0 | 7.0
CCc1cc(=O)oc2cc(C)cc(OC(C)C(=O)NC3CCN(Cc4ccccc4)CC3)c12 (stereo not given) | 0.8 | -0.5 | -2.5 | -0.9 | -1.4 | 51.1* | 14.0 | 0.4 | GDH-TPI DR=2.99*
Cn1c(=O)c(C(=O)CSc2ccccc2)c(N)n(Cc2ccccc2)c1=O | 12.9 | -2.0 | -14.9 | 9.0 | -1.5 | -4.4 | nt | nt
CN1C(C(=O)Nc2ncccn2)=C(O)c2ccccc2S1(=O)=O | 21.4 | 0.3 | nt | 7.7 | 2.5 | 4.9 | nt | nt
COc1ccc2oc(C(=O)OCC(=O)Nc3cc(S(=O)(=O)N4CCOCC4)ccc3C)c(C)c2c1 | 8.6 | 0.5 | -19.1 | 5.4 | 4.2 | 31.9* | -3.4 | -4.7
CCCCCCCCN1CCS(=O)(=O)N(Cc2ccc(C)cc2)C(C(=O)OC)C1 (stereo not given) | nt | nt | nt | 7.0 | nt | nt | nt | nt
COc1ccc2nc3c(C)n(C)ccc-3c2c1 | 4.1 | -0.6 | 24.0 | 0.3 | nt | 56.9* | 73.4* | 49.4*
Cc1cccc(NC(=O)C2CCCN2S(=O)(=O)c2cccc3cccnc23)c1C (stereo not given) | nt | nt | nt | 2.4 | nt | nt | nt | nt
COc1ccc2[nH]cc(C(C)c3c[nH]c4ccccc34)c2c1 (stereo not given) | nt | nt | nt | -0.9 | nt | nt | nt | nt
O=C(O)c1ccccc1-c1ccccc1C(=O)Nc1ccc2c(c1)oc(=O)c1ccccc12 | 29.9 | nt | nt | 3.5 | nt | 33.5* | 2.2 | -3.3
Cc1ccc(C2CC(c3ccccc3)=NN2c2ccccc2)o1 (stereo not given) | 6.2 | 2.2 | -42.6 | -4.3 | 6.6 | 42.9* | 15.3 | 7.8 | GDH-TPI DR=1.28*
C/C(=N\Nc1ccc(Cl)c(C(=O)O)c1)c1ccc2c(c1)OCO2 | 3.8 | -1.4 | -36.9 | 5.0 | 4.9 | 0.5 | nt | nt
O=C(NCCO)C1(C(=O)C2CC2)CC(c2ccccc2C(F)(F)F)=NO1 (stereo not given) | nt | nt | nt | -1.0 | nt | nt | nt | nt
Cc1ccc2[nH]c3c(c2c1)CCNC3=O | 11.1 | 0.8 | -6.2 | 5.7 | 35.9 | 75.4* | 112.7* | 93.3*
CCOc1ccc(/C=N/OC(C)C(=O)NCc2ccc3c(c2)OCO3)cc1 (stereo not given) | 6.2 | 1.5 | -24.5 | 1.4 | -13.7 | 3.4 | nt | nt
